# Bioassay records deposited in PubChem BioAssay by National Center for Advancing Translational Sciences (NCATS).
# In the library only some 1.4% were active in any assay of this set; here they are far more common.
# TrxR1 substrate = qHTS Assay for Substrates of Mammalian Selenoprotein Thioredoxin Reductase 1 (TrxR1): qHTS; Thioredoxin reductase 1, cytoplasmic (Rattus norvegicus), O89049; actives 0.01% (n = 390,000); purified TrxR1 substrate turnover, NADPH consumption readout; Potency, µM (doses to about 114 µM), for inactives: at the top dose activity change, negative = substrate turnover; note: potency is the fitted concentration of half-maximal effect; % is set by controls: 0 for no effect and ±100 for the full control effect; nearly all actives have a fitted effect of over 50% in size
# Target sequence (O89049 whole entry, looked up): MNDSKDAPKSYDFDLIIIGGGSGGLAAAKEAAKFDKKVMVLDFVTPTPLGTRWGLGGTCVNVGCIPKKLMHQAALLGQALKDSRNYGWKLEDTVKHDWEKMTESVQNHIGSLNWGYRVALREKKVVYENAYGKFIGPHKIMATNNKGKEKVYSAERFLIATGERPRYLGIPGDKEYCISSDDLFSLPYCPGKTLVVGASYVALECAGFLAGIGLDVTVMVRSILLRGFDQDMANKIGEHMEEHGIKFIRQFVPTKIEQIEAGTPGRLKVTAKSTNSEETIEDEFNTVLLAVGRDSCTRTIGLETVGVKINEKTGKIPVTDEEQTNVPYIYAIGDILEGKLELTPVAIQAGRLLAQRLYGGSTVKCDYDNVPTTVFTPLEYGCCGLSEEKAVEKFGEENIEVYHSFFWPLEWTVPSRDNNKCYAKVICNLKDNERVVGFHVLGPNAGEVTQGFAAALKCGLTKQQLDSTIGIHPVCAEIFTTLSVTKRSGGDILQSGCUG
#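 Rat TrxR1, dispensed at 90 nM, was prereduced with 400 uM NADPH (final) for 5 min at ~22 deg C, then incubated with compound 15 min before 400 uM selenite. A first-read NADPH fluorescence drop versus no-compound background flagged substrates.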
# N370S GC mod = qHTS Assay for Inhibitors and Activators of N370S glucocerebrosidase as a Potential Chaperone Treatment of Gaucher Disease; actives 0.092% (n = 330,000); N370S GC spleen homogenate, 4MU-glucoside fluorescence; Potency, µM (doses to about 59.4 µM), for inactives: at the highest dose activity change, negative = inhibition, usual class: inhibitors;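 note: potency is the fitted concentration of half-maximal effect; 0% = full enzyme activity and -100% = no enzyme basal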
# AT treatment = qHTS Assay for Identifying a Potential Treatment of Ataxia-Telangiectasia; F2112 A-T fibroblasts, KAP-1 phosphorylation AlphaLISA; neocarzinostatin DNA damage 30 min before lysis; Potency, µM (highest dose often 57.5 µM), for the others: at the highest dose activation, actives largely listed as activators; actives 0.19% (n = 320,000); note: potency is the fitted concentration of half-maximal effect; % of control where 0% means no effect; nearly all actives have a fitted effect of over 45% in size
#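 ATM-like activity read as KAP-1 phosphorylation via AlphaLISA donor/acceptor antibody pairs after lysis and 6 hr at 25C. Cells were ATM-null patient fibroblasts (F2112, hTERT), dosed 60 min, then exposed to the DSB inducer NCS for 30 min.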
# Akt phos inh = HTS Assay for Inhibitors of Akt Phophorylation: Primary Screen. actives 0.32% (n = 360,000). activity change, % for hits at 50 µM. Neuro2A IGF-stimulated pAkt S473 HTRF, 20 min; stronger effect = lower value; in the data active = activity change below about -80%; inconclusive = mostly about -51% to -80%; note: % is set by controls: 0 for no effect and ±100 for the full control effect
#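 Single-point screen (50 µM final compound) in Neuro2A cells stimulated 20 min with 6 nM IGF at 37 deg C. After lysis, Ser473-phosphorylated Akt read by HTRF (ex 330 nm, em 615/665 nm) as the 665/615 ratio.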
# Pin1 inh = qHTS Assay to Find Inhibitors of Pin1; Potency, µM (series often up to 115 µM), for inactives: at the top dose activity, negative = inhibition, hits mostly inhibitors; actives 0.009% (n = 390,000); Peptidyl-prolyl cis-trans isomerase NIMA-interacting 1 (Homo sapiens), Q13526; Pin1 FP peptide displacement, HiFluor488, 10 min; AID 504891, 2011; active = well fitted inhibition curve with a large enough effect in the polarisation, with a control signal flat, not every such curve was filed as active; inconclusive = small, poorly fitted or top-dose-only effect, or effect the other way, or a change in a side signal; inactive = no such curve, though single readings can be large or run the other way; the % refers to the polarisation; note: potency is the fitted concentration of half-maximal effect; % is set by controls: 0 for no effect and ±100 for the full control effect
# Target sequence (Q13526 whole entry, looked up): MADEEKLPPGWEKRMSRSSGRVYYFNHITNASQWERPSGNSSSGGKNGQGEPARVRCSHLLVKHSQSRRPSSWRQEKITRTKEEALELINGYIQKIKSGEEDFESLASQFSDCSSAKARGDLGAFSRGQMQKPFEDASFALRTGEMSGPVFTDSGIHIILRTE
# rTrxR1 inhibitor = qHTS Assay for Inhibitors of Mammalian Selenoprotein Thioredoxin Reductase 1 (TrxR1): qHTS; Thioredoxin reductase 1, cytoplasmic (Rattus norvegicus), O89049; actives 1% (n = 390,000); Potency, µM (titrated, usually from 114 µM), without a hit: at the highest dose activity change, negative = inhibition, actives largely listed as inhibitors; recombinant rTrxR1, NADPH fluorescence consumption, selenite substrate; AID 588453, 2011; note: potency is the fitted concentration of half-maximal effect; % is set by controls: 0 for no effect and ±100 for the full control effect; nearly all actives have a fitted effect of over 65% in size
#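 Rat TrxR1 (90 nM in the dispensed reagent) was pre-reduced with 400 uM NADPH for 5 min at room temperature, then incubated with compound for 15 min. After 400 uM selenite was added, NADPH fluorescence (Ex 340/Em 450 nm) was followed for 8 min.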
# * = called active by the depositor; i = inactive; ? = inconclusive; . = not tested or not shown; [ ] = another dose, or the depositor's remark. Unless noted, calls come from the whole dose curve; as a rule, active = well fitted curve in the direction sought with a large enough effect; inconclusive = small, poorly fitted or top-dose-only effect, or another doubt; inactive = no such curve, though single readings can be large; an effect the other way counts as inactive or inconclusive.
SMILES,TrxR1 substrate,N370S GC mod,AT treatment,Akt phos inh,Pin1 inh,rTrxR1 inhibitor
Cc1ccc(S(=O)(=O)c2nc(Cc3ccccc3)oc2N2CCOCC2)cc1,9.4%,.,-3.9%,i,-6.0%,4.47µM*
CC(=O)Nc1ccccc1-c1nn[nH]n1,8.2%[57.1 µM],-1.7%,.,-101.3%*,-1.0%,21.6%[57.1 µM]
CCCc1[nH]nc2c1C1(C(=O)N(CC)c3ccccc31)C(C#N)=C(N)O2 (stereo not given),6.8%,-7.8%,-2.8%,-109.8%*,0.2%,7.0%
COc1ccc(C(=O)NC(=S)Nc2ccc(S(=O)(=O)Nc3cc(OC)nc(OC)n3)cc2)cc1,-2.7%,-0.8%,-3.0%,i,2.3%,56.2µM*
O=C(CSc1nc2cc(Cl)ccc2o1)Nc1ccc(N2CCOCC2)cc1,0.8%,6.7%,8.6%,i,-1.0%,20.0%
CCOC(=O)N1CCN(c2ccc([N+](=O)[O-])cc2)CC1,-5.9%,-6.9%,-1.0%,i,4.2%,-12.3%
Cn1c(SCC(=O)N/N=C/c2ccco2)nc2ccccc21,-2.0%,4.0%,-0.2%,i,-0.3%,19.5%
O=C1[C@H](Cc2ccccc2)NC/C=C\C[C@@H](c2ccco2)N1Cc1ccccc1,2.6%,.,.,.,.,11.9%
CN1C(=O)/C(=C\C(=O)c2cccs2)c2ccccc21,0.3%[57.1 µM],5.2%,-1.0%,i,-9.6%,-23.4%[57.1 µM]
CCOC(=O)NC1(NCc2ccccc2)Oc2ccccc2O1,2.5%[57.1 µM],-1.3%,0.9%,.,?,31.6µM*
CCCn1nc(NC(=O)c2ccco2)c2cc3cc(C)ccc3nc21,22.6%,10.9%,22.4µM*,i,0.2%,?
COc1ccc(N(CC(=O)Nc2cccc(F)c2)S(=O)(=O)c2c(C)[nH]c(=O)[nH]c2=O)cc1,3.2%,11.2µM*,-0.5%,i,-1.6%,2.8%
COC(=O)c1c(NC(=O)CCCC(=O)O)sc(C)c1C,-3.0%,-0.1%,3.7%,i,1.6%,2.0%
O=S(=O)(/C=C/C=C/S(=O)(=O)c1ccccc1)c1ccccc1,12.4%[57.1 µM],.,.,i,3.3%,2µM*
COc1cccc(C2c3c(ncn(-c4ccccc4Br)c3=N)Oc3ccc4ccccc4c32)c1 (stereo not given),.,.,.,.,17.6%,.
COC(=O)c1cc(=O)c(O)c2c(O)c(O)ccc2c1,.,-8.4%,.,.,.,.
CCc1nc(SCC(=O)NCCc2ccccc2)c2oc3ccccc3c2n1,7.1%,3.3%,-4.8%,-102.7%*,-0.4%,21.7%
CCC(c1nnnn1CCOC)N(Cc1cc2cc(C)c(C)cc2[nH]c1=O)CC1CCCO1 (stereo not given),-5.2%,-13.5%,1.3%,-116.6%*,-3.3%,-22.6%
COC(=O)Cc1nnc(SCC(=O)Nc2ccccc2)c2ccccc12,-5.8%,1.8%,2.6%,.,-6.4%,50.1µM*
CCOC(=O)C1=C(Cc2ccc(F)cc2)C(=O)c2ccccc2C1=O,-21.9%,-7.5%,13.3%,.,-1.5%,6.31µM*
CC(C)(C)OC(=O)N1CSC[C@H]1C(=O)NC[C@H](CC(=O)O)c1ccc(Cl)cc1,-0.4%,-6.9%,7.08µM*,i,-1.0%,-0.2%
CCCOC(=O)c1cc(-c2ccc(/C=C3/C(=O)N(C)C(=O)C(C#N)=C3C)o2)ccc1Cl,2.2%,.,.,i,2.7%,17.8µM*
CCc1ccc(-c2nc(CN3CCCC(C(=O)N4CCN(c5cc(Cl)ccc5C)CC4)C3)c(C)o2)cc1 (stereo not given),-2.0%,.,.,.,-2.1%,34.8%
COc1cc2nc(N3CCOCC3)nc(NC3CCN(C)CC3)c2cc1OC,190.3%,.,.,.,.,-1.8%
Cc1nc(Oc2ccccc2)c2ccccc2n1,19.2%[57.1 µM],0.9%,1.4%,i,-5.9%,-9.4%
SMILES,TrxR1 substrate,N370S GC mod,AT treatment,Akt phos inh,Pin1 inh,rTrxR1 inhibitor
N#Cc1nc(Cc2cccc3ccccc23)oc1NCc1ccc(F)cc1,-0.9%[11.4 µM],?,5.6%,-107.5%*,?,13.8%[11.4 µM]
CC(C)CN(C(=O)COC(=O)c1ccc2c(c1)NC(=O)CS2)C1CCS(=O)(=O)C1 (stereo not given),-8.1%[57.1 µM],1.7%[2.35 µM],3.5%,i,-2.3%,11.2%[57.1 µM]
On1nnc2ccccc21,33.1%,1.0%,?,i,-12.3%,17.1%
COc1cc(C2c3c(n[nH]c3C)C(=O)N2c2ccc(Br)cc2)ccc1O (stereo not given),3.6%,6.8%,0.5%,i,2.8%,7.94µM*
CCc1ccc(CCC(=O)Nc2sc(C)c(C)c2C(=O)OC)o1,12.1%[57.1 µM],16.7%,13.3%,-91.1%*,-4.8%,-0.4%[57.1 µM]
OCCN1CCN(Cc2cc(Br)cc(Br)c2O)CC1,-6.6%,-12.4%,3.1%,.,-15.1%,3.4%
CC(C)n1nc(C(=O)Oc2ccc(Cl)cc2)c2ccccc2c1=O,-7.7%,3.5%,11.6%,i,-0.7%,-9.7%
Cc1ccc(-c2nc3cnccn3c2Nc2ccc(C(C)C)cc2)o1,5.1%,.,.,.,30.2%,12.6µM*
CCn1ccnc1CN(C)Cc1cn(-c2cc(C)ccc2C)nc1-c1ccccc1,9.1%[57.1 µM],14.1µM*,10.6%,i,-1.7%,10.0%[11.4 µM]
Cc1cccc(C[C@H](C(=O)O)N2C(=O)c3ccc(C(=O)O)cc3C2=O)c1,.,-3.5%,3.6%,.,?,.
CC(=O)Nc1c2c3c(cccc3n(C)c1=O)C(=O)c1ccccc1-2,-6.0%,-6.8%,-0.2%,-113.2%*,?,-19.9%
O=[N+]([O-])c1ccc(O/N=[N+](\[O-])N2CCCC2)c([N+](=O)[O-])c1,-7.2%,.,.,.,.,17.8µM*
COc1ccc(C2Nc3ccccc3C(=O)N2Cc2ccccc2)cc1COc1cccc(C)c1 (stereo not given),.,.,.,.,25.5%,.
COc1ccc(-c2c(-c3ccc4c(c3)OCO4)noc2-c2ccsc2)cn1,1.3%,.,.,.,.,18.1%
CCCCOc1ccc(C(O)(CCC)CCN2CCOCC2)cc1 (stereo not given),-2.7%,-29.5%,2.1%,i,1.1%,?
CCOC(=O)c1[nH]c(C)c(/C(O)=C2\C(=O)C(=O)N(CCCN3CCOCC3)C2c2cccnc2)c1C (stereo not given),-14.4%,0.1%,1.2%,i,-9.0%,44.7µM*
COc1cc2c3cc1OCc1c(O)c(OC)cc4c1C(Cc1ccc(cc1)Oc1cc(ccc1O)CC3N(C)CC2)N(C)CC4 (stereo not given),-3.4%,-2.2%,.,.,-6.5%,10.1%
Cc1cccn2c(=O)c(C=O)c(Cl)nc12,9.4%[57.1 µM],10.4%,-3.8%,i,-0.4%,?
CC[C@]1(c2cccc(C)c2)C(=O)N(C(=O)OC)N1C(=O)OC,5.3%[57.1 µM],1.2%,?,i,1.4%,1.58µM*
CN1/C(=C\C(=O)COC(=O)c2ccco2)C(C)(C)c2ccccc21,4.6%,8.6%,0.7%,i,2.1%,18.3%
COc1cccc(C2C(C(=O)c3sc(C)nc3C)=C(O)C(=O)N2CCN2CCOCC2)c1OC (stereo not given),5.8%[57.1 µM],2.1%,-4.6%,-121.7%*,-0.5%,3.3%[57.1 µM]
COc1ccc2c(c1)O[C@H](c1ccc3c(c1)OCO3)[C@@H](OC(=O)NCCOc1ccccc1)C2=O,.,-7.1%,.,.,.,.
